Reference: ChEMBL document CHEMBL1961873, “Compounds: GSK PKIS; Assays: Nanosyn kinase panel” (2012)

Key:
[1] = biological target: Tyrosine-protein kinase Fer (Homo sapiens) (UniProt P16591); conditions: at 1 µM
[2] = biological target: Tyrosine-protein kinase Fes/Fps (Homo sapiens) (UniProt P07332); conditions: at 0.1 µM
[3] = biological target: Tyrosine-protein kinase Fes/Fps (Homo sapiens) (UniProt P07332); conditions: at 1 µM
[4] = biological target: Fibroblast growth factor receptor 1 (Homo sapiens) (UniProt P11362); conditions: at 0.1 µM
[5] = biological target: Fibroblast growth factor receptor 1 (Homo sapiens) (UniProt P11362); conditions: at 1 µM
[6] = biological target: Fibroblast growth factor receptor 2 (Homo sapiens) (UniProt P21802); conditions: at 0.1 µM
[7] = biological target: Fibroblast growth factor receptor 2 (Homo sapiens) (UniProt P21802); conditions: at 1 µM
[8] = biological target: Fibroblast growth factor receptor 3 (Homo sapiens) (UniProt P22607); conditions: at 0.1 µM
[9] = biological target: Fibroblast growth factor receptor 3 (Homo sapiens) (UniProt P22607); conditions: at 1 µM
[10] = biological target: Fibroblast growth factor receptor 4 (Homo sapiens) (UniProt P22455); conditions: at 0.1 µM
[11] = biological target: Fibroblast growth factor receptor 4 (Homo sapiens) (UniProt P22455); conditions: at 1 µM
[12] = biological target: Tyrosine-protein kinase Fgr (Homo sapiens) (UniProt P09769); conditions: at 0.1 µM
[13] = biological target: Tyrosine-protein kinase Fgr (Homo sapiens) (UniProt P09769); conditions: at 1 µM
[14] = biological target: Vascular endothelial growth factor receptor 1 (Homo sapiens) (UniProt P17948); conditions: at 0.1 µM
[15] = biological target: Vascular endothelial growth factor receptor 1 (Homo sapiens) (UniProt P17948); conditions: at 1 µM
[16] = biological target: Receptor-type tyrosine-protein kinase FLT3 (Homo sapiens) (UniProt P36888); conditions: at 0.1 µM
[17] = biological target: Receptor-type tyrosine-protein kinase FLT3 (Homo sapiens) (UniProt P36888); conditions: at 1 µM
[18] = tested on: T1, Receptor-type tyrosine-protein kinase FLT3 (Homo sapiens), P36888 [D835Y]; conditions: at 0.1 µM
T1 sequence (whole entry): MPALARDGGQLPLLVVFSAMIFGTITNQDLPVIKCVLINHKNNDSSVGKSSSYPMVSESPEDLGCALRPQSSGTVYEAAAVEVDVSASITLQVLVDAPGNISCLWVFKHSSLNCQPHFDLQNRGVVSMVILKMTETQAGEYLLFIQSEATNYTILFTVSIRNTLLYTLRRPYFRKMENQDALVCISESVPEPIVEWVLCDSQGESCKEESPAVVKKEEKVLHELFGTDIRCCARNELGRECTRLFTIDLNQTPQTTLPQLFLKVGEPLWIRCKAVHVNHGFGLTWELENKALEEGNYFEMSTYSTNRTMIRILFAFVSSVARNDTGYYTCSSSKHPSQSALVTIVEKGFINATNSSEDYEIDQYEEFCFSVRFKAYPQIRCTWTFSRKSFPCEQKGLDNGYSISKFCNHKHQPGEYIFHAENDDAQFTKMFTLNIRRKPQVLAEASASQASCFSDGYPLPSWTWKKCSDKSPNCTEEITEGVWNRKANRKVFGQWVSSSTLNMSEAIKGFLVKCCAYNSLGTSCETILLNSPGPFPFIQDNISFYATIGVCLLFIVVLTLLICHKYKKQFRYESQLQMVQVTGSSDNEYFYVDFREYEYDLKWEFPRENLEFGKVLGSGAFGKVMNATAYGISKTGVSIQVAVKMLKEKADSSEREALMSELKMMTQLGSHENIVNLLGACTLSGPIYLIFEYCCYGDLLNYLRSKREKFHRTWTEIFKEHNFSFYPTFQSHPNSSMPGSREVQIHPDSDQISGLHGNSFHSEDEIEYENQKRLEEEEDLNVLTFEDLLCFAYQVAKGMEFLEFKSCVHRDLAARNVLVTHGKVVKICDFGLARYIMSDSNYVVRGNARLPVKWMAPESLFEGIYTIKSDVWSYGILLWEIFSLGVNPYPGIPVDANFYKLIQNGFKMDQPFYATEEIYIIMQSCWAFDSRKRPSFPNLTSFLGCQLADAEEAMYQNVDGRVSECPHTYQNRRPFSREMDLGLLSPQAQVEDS

[19] = biological target: Non-receptor tyrosine-protein kinase TYK2 (Homo sapiens) (UniProt P29597); conditions: at 1 µM;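 also: values are mean percent inhibition of TYK2 kinase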
[20] = biological target: T2, Tyrosine-protein kinase receptor TYRO3 (Homo sapiens) (UniProt Q06418); conditions: at 0.1 µM;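 also: reported percentages are averaged inhibition values of TYRO3 kinase activity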
T2 sequence (whole entry): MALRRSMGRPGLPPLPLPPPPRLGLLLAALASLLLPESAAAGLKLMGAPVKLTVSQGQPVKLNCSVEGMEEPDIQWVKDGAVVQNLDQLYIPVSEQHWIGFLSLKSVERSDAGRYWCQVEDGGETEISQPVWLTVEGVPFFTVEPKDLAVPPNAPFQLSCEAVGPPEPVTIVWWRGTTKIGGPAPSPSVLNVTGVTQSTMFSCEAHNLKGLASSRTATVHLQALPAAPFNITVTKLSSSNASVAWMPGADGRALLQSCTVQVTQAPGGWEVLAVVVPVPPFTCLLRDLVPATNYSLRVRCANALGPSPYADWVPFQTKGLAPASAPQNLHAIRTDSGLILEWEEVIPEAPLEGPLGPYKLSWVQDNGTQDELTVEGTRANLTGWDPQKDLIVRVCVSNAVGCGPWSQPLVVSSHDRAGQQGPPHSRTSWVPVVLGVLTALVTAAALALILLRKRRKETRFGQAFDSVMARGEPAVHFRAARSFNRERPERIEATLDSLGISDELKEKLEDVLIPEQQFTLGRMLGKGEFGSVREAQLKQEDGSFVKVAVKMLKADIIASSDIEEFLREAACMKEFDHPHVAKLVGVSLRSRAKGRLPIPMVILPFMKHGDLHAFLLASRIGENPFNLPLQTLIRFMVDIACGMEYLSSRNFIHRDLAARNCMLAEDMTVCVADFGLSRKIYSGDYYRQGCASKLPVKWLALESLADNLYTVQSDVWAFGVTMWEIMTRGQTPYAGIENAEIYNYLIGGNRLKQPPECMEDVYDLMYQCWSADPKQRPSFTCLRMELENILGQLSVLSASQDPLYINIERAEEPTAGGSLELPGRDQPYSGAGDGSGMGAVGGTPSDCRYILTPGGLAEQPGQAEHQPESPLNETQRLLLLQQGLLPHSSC

Tyrosine-protein kinase Fer (Homo sapiens), sequence (P16591 whole entry, looked up): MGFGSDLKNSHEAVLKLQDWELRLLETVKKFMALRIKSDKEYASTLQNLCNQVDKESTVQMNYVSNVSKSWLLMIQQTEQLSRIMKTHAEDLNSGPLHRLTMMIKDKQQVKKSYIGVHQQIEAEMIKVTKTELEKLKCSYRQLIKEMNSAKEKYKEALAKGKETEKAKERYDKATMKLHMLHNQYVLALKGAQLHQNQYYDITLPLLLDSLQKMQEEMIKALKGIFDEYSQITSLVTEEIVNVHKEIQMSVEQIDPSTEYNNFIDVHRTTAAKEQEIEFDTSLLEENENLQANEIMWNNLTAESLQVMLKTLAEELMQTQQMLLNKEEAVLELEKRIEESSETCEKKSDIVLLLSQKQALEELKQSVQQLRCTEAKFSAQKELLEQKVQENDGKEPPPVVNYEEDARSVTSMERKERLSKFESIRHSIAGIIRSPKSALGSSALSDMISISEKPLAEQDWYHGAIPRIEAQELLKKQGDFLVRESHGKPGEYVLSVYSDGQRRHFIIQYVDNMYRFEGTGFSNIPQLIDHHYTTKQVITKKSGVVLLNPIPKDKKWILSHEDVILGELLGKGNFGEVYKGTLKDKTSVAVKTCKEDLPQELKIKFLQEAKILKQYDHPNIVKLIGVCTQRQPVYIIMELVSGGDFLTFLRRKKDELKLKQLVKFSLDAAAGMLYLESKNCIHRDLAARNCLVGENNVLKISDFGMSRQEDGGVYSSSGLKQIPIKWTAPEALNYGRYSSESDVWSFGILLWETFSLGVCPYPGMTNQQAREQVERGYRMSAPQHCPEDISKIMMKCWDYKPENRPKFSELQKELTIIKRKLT
Tyrosine-protein kinase Fgr (Homo sapiens), sequence (P09769 2-529 limits assumed): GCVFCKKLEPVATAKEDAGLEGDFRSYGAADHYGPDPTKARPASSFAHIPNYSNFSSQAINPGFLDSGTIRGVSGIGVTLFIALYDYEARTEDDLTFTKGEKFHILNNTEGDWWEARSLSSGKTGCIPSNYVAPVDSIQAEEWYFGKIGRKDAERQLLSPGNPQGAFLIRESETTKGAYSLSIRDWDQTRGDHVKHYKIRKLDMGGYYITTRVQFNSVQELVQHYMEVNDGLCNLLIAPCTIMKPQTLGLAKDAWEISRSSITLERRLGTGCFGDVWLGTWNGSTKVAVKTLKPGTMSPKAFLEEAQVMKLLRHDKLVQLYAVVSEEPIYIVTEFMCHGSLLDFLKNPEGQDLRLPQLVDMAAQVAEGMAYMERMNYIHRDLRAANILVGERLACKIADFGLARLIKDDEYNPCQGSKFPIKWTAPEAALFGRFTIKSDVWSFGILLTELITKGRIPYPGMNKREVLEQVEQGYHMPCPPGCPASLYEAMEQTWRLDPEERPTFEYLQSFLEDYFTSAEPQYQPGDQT
Vascular endothelial growth factor receptor 1 (Homo sapiens), sequence (P17948 whole entry): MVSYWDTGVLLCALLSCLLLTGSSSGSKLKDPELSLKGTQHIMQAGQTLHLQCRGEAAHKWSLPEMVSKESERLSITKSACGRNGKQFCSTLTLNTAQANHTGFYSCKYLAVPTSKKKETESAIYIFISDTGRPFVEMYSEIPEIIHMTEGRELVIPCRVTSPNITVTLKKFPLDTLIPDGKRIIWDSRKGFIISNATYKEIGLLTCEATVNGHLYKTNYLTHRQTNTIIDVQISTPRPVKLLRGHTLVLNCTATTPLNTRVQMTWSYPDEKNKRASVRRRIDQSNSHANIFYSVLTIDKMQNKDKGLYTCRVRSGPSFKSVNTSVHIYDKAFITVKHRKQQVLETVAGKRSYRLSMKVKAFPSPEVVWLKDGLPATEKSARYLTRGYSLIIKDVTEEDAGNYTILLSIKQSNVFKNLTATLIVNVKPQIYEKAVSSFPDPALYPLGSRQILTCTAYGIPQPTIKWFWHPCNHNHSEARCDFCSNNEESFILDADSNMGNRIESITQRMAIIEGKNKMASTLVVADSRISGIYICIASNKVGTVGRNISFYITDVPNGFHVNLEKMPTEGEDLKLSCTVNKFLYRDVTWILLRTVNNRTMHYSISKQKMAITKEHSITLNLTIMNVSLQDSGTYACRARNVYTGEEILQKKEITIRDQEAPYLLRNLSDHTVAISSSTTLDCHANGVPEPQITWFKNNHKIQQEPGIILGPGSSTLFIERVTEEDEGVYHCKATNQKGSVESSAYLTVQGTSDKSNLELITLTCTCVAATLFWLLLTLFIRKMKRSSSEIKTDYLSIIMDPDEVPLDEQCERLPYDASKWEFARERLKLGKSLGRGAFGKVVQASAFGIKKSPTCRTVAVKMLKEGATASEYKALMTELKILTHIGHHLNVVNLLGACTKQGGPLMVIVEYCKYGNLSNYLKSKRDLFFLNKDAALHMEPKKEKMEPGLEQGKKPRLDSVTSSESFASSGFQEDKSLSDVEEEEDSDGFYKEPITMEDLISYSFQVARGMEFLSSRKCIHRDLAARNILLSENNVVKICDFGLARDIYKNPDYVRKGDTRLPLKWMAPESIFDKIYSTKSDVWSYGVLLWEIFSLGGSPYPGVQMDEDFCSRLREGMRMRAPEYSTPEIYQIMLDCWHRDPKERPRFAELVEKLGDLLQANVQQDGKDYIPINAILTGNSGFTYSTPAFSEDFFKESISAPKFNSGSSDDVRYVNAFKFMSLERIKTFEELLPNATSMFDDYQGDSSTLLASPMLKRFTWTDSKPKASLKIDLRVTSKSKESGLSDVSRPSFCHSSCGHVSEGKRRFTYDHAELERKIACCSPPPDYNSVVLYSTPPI
Fibroblast growth factor receptor 2 (Homo sapiens), sequence (P21802 22-821 limits assumed): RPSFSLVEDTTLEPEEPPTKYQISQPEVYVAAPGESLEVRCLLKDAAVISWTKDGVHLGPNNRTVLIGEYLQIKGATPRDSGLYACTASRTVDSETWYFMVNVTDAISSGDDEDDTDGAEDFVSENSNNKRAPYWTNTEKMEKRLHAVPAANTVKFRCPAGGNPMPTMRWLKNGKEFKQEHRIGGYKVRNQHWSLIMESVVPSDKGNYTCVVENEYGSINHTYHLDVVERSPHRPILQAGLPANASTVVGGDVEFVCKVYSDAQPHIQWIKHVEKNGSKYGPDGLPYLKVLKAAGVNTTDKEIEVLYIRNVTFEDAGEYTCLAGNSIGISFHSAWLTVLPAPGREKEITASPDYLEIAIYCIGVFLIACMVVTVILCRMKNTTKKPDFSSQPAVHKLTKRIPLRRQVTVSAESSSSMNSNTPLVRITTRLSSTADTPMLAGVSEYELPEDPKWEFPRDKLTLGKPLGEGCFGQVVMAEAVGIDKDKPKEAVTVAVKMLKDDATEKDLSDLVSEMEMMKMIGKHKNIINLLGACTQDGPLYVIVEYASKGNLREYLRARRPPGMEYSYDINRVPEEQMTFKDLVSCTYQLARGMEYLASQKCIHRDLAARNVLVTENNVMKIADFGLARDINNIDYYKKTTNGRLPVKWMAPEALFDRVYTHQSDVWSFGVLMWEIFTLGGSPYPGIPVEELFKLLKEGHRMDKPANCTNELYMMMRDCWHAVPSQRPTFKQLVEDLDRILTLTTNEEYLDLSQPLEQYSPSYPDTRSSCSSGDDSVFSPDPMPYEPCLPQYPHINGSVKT
Fibroblast growth factor receptor 1 (Homo sapiens), sequence (P11362 22-822 limits assumed): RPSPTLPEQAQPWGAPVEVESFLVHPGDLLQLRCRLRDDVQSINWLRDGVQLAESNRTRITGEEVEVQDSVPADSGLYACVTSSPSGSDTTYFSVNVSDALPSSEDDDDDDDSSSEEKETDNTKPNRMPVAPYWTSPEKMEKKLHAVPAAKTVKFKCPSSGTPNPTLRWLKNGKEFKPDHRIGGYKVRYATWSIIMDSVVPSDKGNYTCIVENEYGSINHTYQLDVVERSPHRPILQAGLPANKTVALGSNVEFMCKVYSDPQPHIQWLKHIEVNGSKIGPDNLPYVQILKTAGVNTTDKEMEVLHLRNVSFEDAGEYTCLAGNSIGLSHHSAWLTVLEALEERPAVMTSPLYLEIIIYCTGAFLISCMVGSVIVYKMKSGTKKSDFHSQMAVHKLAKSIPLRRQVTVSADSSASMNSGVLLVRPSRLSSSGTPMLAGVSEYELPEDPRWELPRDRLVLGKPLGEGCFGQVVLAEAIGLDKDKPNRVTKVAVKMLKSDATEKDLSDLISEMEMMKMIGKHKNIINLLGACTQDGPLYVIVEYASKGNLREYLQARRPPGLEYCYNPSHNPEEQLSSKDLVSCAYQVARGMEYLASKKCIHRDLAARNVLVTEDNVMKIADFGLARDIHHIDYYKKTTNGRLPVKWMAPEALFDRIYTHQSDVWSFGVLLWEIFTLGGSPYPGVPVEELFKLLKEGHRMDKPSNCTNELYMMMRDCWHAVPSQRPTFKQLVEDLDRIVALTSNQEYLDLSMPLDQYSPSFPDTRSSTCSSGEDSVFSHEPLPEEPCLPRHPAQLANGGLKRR
Fibroblast growth factor receptor 3 (Homo sapiens), sequence (P22607 23-806 limits assumed): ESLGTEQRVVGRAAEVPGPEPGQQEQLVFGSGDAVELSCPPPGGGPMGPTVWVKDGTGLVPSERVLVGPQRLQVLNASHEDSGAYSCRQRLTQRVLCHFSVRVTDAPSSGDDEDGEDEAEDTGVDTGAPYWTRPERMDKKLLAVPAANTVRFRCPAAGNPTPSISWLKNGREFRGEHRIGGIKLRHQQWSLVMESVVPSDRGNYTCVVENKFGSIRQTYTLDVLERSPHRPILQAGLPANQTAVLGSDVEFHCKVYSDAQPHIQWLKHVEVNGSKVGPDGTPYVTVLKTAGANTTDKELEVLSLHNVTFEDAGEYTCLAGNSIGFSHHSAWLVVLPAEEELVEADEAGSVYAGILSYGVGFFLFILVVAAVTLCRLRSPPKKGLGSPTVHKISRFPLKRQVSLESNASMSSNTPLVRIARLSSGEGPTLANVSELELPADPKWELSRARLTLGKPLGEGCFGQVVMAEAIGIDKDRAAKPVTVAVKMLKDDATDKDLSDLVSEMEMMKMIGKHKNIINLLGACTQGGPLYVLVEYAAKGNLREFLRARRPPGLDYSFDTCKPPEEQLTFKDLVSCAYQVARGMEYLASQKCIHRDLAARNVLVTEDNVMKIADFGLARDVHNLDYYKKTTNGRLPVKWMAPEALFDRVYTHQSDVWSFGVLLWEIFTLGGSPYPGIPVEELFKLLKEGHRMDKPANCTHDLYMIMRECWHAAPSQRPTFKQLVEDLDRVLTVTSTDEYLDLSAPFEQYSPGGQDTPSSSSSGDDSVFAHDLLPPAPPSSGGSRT

Row | SMILES | inhibition [1] | inhibition [2] | inhibition [3] | inhibition [4] | inhibition [5] | inhibition [6] | inhibition [7] | inhibition [8] | inhibition [9] | inhibition [10] | inhibition [11] | inhibition [12] | inhibition [13] | inhibition [14] | inhibition [15] | inhibition [16] | inhibition [17] | inhibition [18] | inhibition [19] | inhibition [20]
1 | CCS(=O)(=O)c1ccc(OC)c(Nc2ncc(-c3ccccc3Cl)o2)c1 | 2.34% | 0.35% | 0.33% | 2.09% | 7.29% | 6.83% | 33% | 6.65% | 32.4% | 3.96% | 4.03% | 3.37% | 17% | 3.73% | 13.8% | 2.1% | 21.1% | 7.14% | -1.06% | 5.33%
2 | Cc1ccc(C(=O)NC2CCC2)cc1-c1ccc(C(=O)NCC2CC2)cc1 | 2.82% | 2.48% | 1.75% | 5.21% | 0.27% | 2.36% | 3.31% | 3.29% | 3.04% | 0.25% | 1.12% | 0.84% | 4.82% | 1.31% | -0.61% | 0.07% | 1.62% | 0.48% | -2.49% | 1.07%
3 | COc1cc2ncn(-c3cc(OCCc4ccccc4)c(C(N)=O)s3)c2cc1OC | 1.49% | 1.6% | 1.71% | 14.8% | 2.62% | 1.97% | 3.63% | 2.83% | 2.85% | -0.14% | 2% | -0.62% | 7.7% | 1.49% | 4.71% | 0.81% | 7.46% | 0.74% | -2.99% | 0.78%
4 | NC(=O)c1cc(-c2ccc(F)cc2)cc(-c2ccncc2)c1N | 1.93% | 3.18% | 3.59% | 5.1% | 3.07% | 1.81% | 4.41% | 4.84% | 2.54% | -4.89% | -0.36% | 5.32% | 3.24% | 0.41% | 0.85% | 3.14% | 2.01% | -6.54% | -2.58% | 4.68%
5 | O=C1Nc2ccc(I)cc2C1=Cc1cc(Br)c(O)c(Br)c1 | 4.37% | 3.93% | 4.1% | 5.92% | 2.51% | 8.24% | 7.14% | 6.43% | 5.73% | 5.1% | 5.57% | 0.14% | 3.52% | -0.02% | -1.49% | 2.03% | 5.54% | -4.08% | -0.2% | 2.41%
6 | C#Cc1cccc(Nc2ncnc3ccc(OCCCCNCCS(C)(=O)=O)cc23)c1 | 3.37% | 2.69% | 6.01% | 0.37% | 0.98% | 1.4% | 2.36% | 5.79% | 3.33% | -4.44% | -1.61% | 10.5% | 15.5% | 2.51% | 4.95% | 1.29% | 2.94% | 3.91% | -1.47% | 2.65%
7 | Cc1ccc(NC(=O)c2ccoc2)cc1-c1ccc(C(=O)NCC2CC2)cc1 | -0.39% | 2.83% | 1.55% | 11.2% | 3.99% | 0.64% | 3.44% | 2.69% | 5.14% | 1.47% | 1.63% | 2.23% | 3.07% | 1.47% | 8.07% | 0.8% | 0.9% | -5.38% | -0.16% | 0.97%
8 | CCc1cccc(CC)c1/C=C/c1cncc(C(=O)NC)c1 | 1.64% | 2.16% | 2.33% | 5.4% | 11.8% | 5.9% | 9.23% | 6.74% | 9.45% | -1.16% | 0.35% | 3.25% | 11.7% | 4.96% | 2.13% | 2.07% | 4.49% | 2.46% | -3.91% | 1.2%
9 | Clc1ccc(CNc2nccc(-c3cnn4ncccc34)n2)cc1 | 1.93% | 0.01% | 1.6% | 0.58% | -1.59% | 0.2% | 1.7% | -0.71% | -0.67% | 4.74% | 1.27% | 3.59% | 4% | -1.24% | 6.44% | 1.16% | 1.79% | 2.77% | 1.83% | 1.5%
10 | COc1cccc(-n2cnc3c(N/N=C/c4ccncc4)ncnc32)c1 | 4.82% | -0.04% | -1.27% | -7.19% | -2.61% | -3.25% | 10.7% | -3.58% | 3.63% | -4.06% | -3.96% | 6.79% | 19% | -1.12% | 1.4% | 0.88% | 6.95% | 7.7% | 3.46% | 1.07%
11 | Nc1nccc(-c2c(-c3ccc(F)cc3)ncn2C2CCC(O)CC2)n1 (stereo not given) | 19.8% | -2.78% | -2.56% | 0.56% | 11.3% | -2.57% | 1.23% | -0.35% | 1.39% | 2.77% | 0.55% | 1.87% | 16.5% | 0.09% | 1.16% | 1.8% | -0.14% | 3.94% | 0.09% | 0.62%
12 | NS(=O)(=O)c1ccc(N/N=C2\C(=O)Nc3ccc(-c4cnco4)cc32)cc1 | 0.94% | 0.3% | 0.19% | -2.98% | 2.6% | -0.2% | 15.2% | -0.63% | 10.1% | -3.55% | -2.44% | 3.25% | 12.9% | -0.89% | 7.48% | 5.93% | 38.3% | 22.6% | 9.13% | 2.48%
13 | CCc1nccc2c1nc(-c1nonc1N)n2CC | 7.31% | 0.14% | 1.26% | -0.52% | -4.23% | -1.59% | 3.19% | -0.24% | 2.1% | -1.31% | 1.32% | -0.77% | 3.85% | -0.82% | 1.6% | -0.04% | 0.33% | -2.37% | -2.82% | -0.74%
